Each structure is given as a SMILES string. “And” between values parts separate entries of the source, which are not always exact repeats. Equal values may be shown once. Inconclusive results are not listed. The source made the active and inactive calls. Unless noted, the call rests on the fitted dose curve; in most records, active means well fitted curve in the direction sought with a large enough effect; inconclusive means small, poorly fitted or top-dose-only effect, or another doubt; inactive means no such curve, though single readings can be large; an effect the other way counts as inactive or inconclusive.

Assay [1] in a line: Cell Viability - Jurkat (AID 426;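 active means dose-dependent loss of cell ATP signal giving a full or clear fitted curve, ranked by lower potency value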;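 further: potency means the concentration at half of the fitted maximal effect; cells exposed to compound for 40 hours at 37 °C before ATP read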). The settings on record: qHTS. In outline: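 Cytotoxicity was scored as loss of cellular ATP, measured by luciferase-based luminescence, in Jurkat clone E6-1 cells after 40 h compound treatment; tamoxifen and doxorubicin served as positive controls.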
For assay [2], the target named is Mitogen-activated protein kinase 10 (Mus musculus) (UniProt Q61831). Kind of assay: JNK3 AlphaScreen Assay (AID 530; active means well fitted curve in either direction with a large enough effect, not every such curve was filed as active;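 further: kinase came from lysate of stimulated human HepG2 cells; on the % scale 0 is the no-effect control and ±100 the full control effect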). As to conditions: JNK3 lysate, c-Jun phosphorylation; series mostly up to 57.1 µM. In outline: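 Biotinylated GST-cJun(1-79) served as substrate for JNK3 in HepG2 lysates stimulated with IL-1beta and TNF-alpha. ATP was 10 uM final, pH 7.6. Ser73 phosphorylation was quantified by AlphaScreen (680 nm excitation).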
In general terms: In Alpha technology, singlet oxygen from a donor bead excites a nearby acceptor bead.

Assay [3] is described as follows: Cell Viability - NIH 3T3 (AID 541).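 Further: cells exposed to compound for 40 hours; nearly all actives have a fitted effect of over 25% in size.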 Further: potency means the concentration at half of the fitted maximal effect.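 On activity change, negative = cytotoxicity: plate controls were DMSO alone for no effect and tamoxifen positive control for full effect.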 As to conditions: NIH 3T3 cell viability, qHTS; activity change, negative = cytotoxicity: at 92.2 µM (top of the series). In outline:
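In this cytotoxicity screen, acute toxicity is scored as an ATP drop measured by CellTiter-Glo in NIH 3T3 fibroblasts following a 40 hr, 37 °C incubation with compound.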

Assay [4] is described as follows: Cell Viability - LYMP2-024 (AID 988).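 Further: cells exposed to compound for 24 hr at 37 °C; plate controls were DMSO only for no effect and 92 µM tetraoctylammonium bromide for full effect; nearly all actives have a fitted effect of over 60% in size.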 As to conditions: LYMP2-024 lymphoblastoid cell viability; series mostly up to 92.2 µM. In outline:
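Cells at 2500 per well received compound for 24 hr after a 5 hr settling period. Viability was scored by CellTiter-Glo luminescence, with AC50 from Hill fits.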

The nature of assay [5]: qHTS assay for small molecule antagonists of peroxisome proliferator-activated receptor delta signaling (AID 588535; active means well fitted inhibition curve with a large enough effect in the signal ratio, with a control signal flat, not every such curve was filed as active; the % refers to the signal ratio;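 on max response: cells co-treated with a PPAR-delta agonist as stimulator during compound exposure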). As to conditions: HEK293T PPARd-UAS-bla, beta-lactamase FRET ratio, 18 h; 460 nm channel. The gist of the method: (§1)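 Compounds tested in titration on PPAR-delta-UAS-bla HEK293T cells grown in charcoal/dextran-stripped serum (2%); beta-lactamase activity read via CCF4 emission at 460 and 530 nm.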
For orientation: qHTS replaces the single test concentration by a dilution series.

For assay [6], the target named is Peroxisome proliferator-activated receptor gamma (Homo sapiens) (UniProt P37231). Kind of assay: qHTS assay for small molecule antagonists of peroxisome proliferator-activated receptor gamma signaling (AID 588537; active means well fitted inhibition curve with a large enough effect in the signal ratio, with a control signal flat, not every such curve was filed as active; the % refers to the signal ratio;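 further: reporter cells co-stimulated with 50 nM rosiglitazone agonist during compound treatment; % of control where 0% means no effect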). The settings on record: HEK293 PPARg-UAS-bla, beta-lactamase ratio, antagonist mode; series mostly up to 76.8 µM. The gist of the method: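 HEK293 cells, PPAR-gamma-UAS-bla, 3000/well. Pre-incubation 6-6.5 h, 37 C. Compound titration with rosiglitazone 50 nM final, 16 h. CCF4 dye, 2 h RT, dual-emission fluorescence.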
Sequence of Peroxisome proliferator-activated receptor gamma (Homo sapiens) (P37231 whole entry, looked up): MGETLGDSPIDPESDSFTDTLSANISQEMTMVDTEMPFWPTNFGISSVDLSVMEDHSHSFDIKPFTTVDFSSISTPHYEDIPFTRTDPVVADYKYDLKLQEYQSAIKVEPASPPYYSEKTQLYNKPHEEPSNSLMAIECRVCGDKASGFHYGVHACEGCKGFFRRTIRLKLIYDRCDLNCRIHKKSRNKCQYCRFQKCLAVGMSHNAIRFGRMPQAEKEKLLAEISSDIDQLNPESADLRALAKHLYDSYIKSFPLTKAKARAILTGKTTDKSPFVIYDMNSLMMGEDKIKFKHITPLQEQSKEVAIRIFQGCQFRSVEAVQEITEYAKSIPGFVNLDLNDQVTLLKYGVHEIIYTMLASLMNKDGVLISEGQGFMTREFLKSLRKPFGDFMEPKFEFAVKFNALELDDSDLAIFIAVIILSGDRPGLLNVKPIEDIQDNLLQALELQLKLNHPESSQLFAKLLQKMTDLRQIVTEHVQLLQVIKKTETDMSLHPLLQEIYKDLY

The target in assay [7] is Vitamin D3 receptor (Homo sapiens) (UniProt P11473). Kind of assay: qHTS assay for small molecule agonists of vitamin D receptor signaling (AID 588543; calls by dose curve;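 further: 0% = DMSO basal and 100% = reference agonist control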). The settings on record: HEK293T VDR-UAS-bla, beta-lactamase ratio, 16 h; series mostly up to 76.8 µM. In outline: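 GeneBLAzer VDR-UAS-bla HEK293T cells in 2% charcoal-stripped FBS medium were dosed with compound titrations for 16 h at 37 °C; CCF4 β-lactamase readout (405 nm ex, 460/530 nm em). EC50 and efficacy from Hill fits, normalized to 50 nM calcitriol (100%) and DMSO (0%).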
Sequence of Vitamin D3 receptor (Homo sapiens) (P11473 whole entry, looked up): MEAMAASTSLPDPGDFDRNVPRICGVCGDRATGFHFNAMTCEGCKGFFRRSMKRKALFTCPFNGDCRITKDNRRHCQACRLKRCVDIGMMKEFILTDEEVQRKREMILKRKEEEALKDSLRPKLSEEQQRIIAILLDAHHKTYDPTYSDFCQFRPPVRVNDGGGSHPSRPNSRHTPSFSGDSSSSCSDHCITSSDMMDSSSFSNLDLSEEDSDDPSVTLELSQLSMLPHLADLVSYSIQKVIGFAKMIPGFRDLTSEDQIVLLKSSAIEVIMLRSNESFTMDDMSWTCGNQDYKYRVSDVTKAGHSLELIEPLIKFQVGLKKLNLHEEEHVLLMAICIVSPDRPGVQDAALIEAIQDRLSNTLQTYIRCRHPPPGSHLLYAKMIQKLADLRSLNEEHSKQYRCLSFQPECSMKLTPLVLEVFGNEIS

A short description of assay [8]: qHTS assay for small molecule activators of the nuclear factor-kappa B (NF-kB) signaling pathway (AID 651749; active means well fitted activation curve with a large enough effect in the signal ratio; the % refers to the signal ratio; further: % of control where 0% means no effect). The settings on record: NF-kB-bla ME-180 cells, beta-lactamase FRET ratio, 16 h; stronger effect = higher value. The gist of the method: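 Beta-lactamase reporter expression, controlled by NF-kB response elements in ME-180 cells, was quantified fluorometrically via FRET disruption; cells at 2,000/well had been incubated with 23 nL test compound for 16 hr.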

Assay [9] can be described thus: qHTS assay for small molecule disruptors of the mitochondrial membrane potential - 5 hr assay (AID 651755; calls by dose curve; further: on the % scale 0 is the no-effect control and ±100 the full control effect; nearly all actives have a fitted effect of over 40% in size). The settings on record: JC-1-type ratio dye; series mostly up to 92.2 µM. In outline: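 Seed HepG2 overnight, add compound, incubate 5 hr at 37C and 5% CO2, stain 30 min with Mito-MPS, then measure monomer (490/535 nm) and aggregate (540/590 nm) fluorescence.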

Assay [10] deals with Tumor necrosis factor (Homo sapiens) (UniProt P01375). Kind of assay: qHTS assay to identify small molecules that stimulate Tumor Necrosis Factor-alpha (TNF-alpha) secretion (AID 651757; active means well fitted curve in the direction sought with a large enough effect in the signal ratio; the % refers to the signal ratio; further: 0% is about no effect). The settings on record: Human cells, HTRF 665/615 ratio; series mostly up to 92.2 µM. In outline: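 Using 3000 THP-1 cells per well, compounds and controls were applied for 17 hrs at 37 C. Detection followed with two labeled anti-TNF-alpha antibodies (cryptate donor, XL665 acceptor) for 3 hr at room temperature, measured by TR-FRET.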
Sequence of Tumor necrosis factor (Homo sapiens) (P01375 whole entry, looked up): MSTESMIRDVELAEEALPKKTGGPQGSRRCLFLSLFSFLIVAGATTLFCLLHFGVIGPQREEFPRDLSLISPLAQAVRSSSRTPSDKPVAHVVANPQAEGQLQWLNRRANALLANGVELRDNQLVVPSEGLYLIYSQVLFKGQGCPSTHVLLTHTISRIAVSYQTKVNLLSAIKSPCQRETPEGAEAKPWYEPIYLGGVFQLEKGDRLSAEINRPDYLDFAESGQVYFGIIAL

Assay [11] is described as follows: MultiTox-Fluor Cytotoxicity Assay - LYMP1-002 - Dead Cells (AID 960).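 Further: 0% = DMSO and 100% = tetraoctylammonium bromide; nearly all actives have a fitted effect of over 60% in size.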 As to conditions: LYMP1-002 lymphoblastoid cells, dead-cell protease fluorescence; series mostly up to 46.1 µM. In outline: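 Concentration-dependent increases in membrane-leaked protease activity are quantified in LYMP1-002 cells after 16 hr treatment; values are normalized against DMSO and tetraoctylammonium bromide (15 uM) controls and AC50 derived by Hill modeling.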

Assay [12] addresses Estrogen receptor (Homo sapiens) (UniProt P03372). Kind of assay: qHTS assay for small molecule antagonists of estrogen receptor alpha signaling (AID 588513; active means well fitted curve in the direction sought with a large enough effect in the signal ratio, with a control signal flat, not every such curve was filed as active; the % refers to the signal ratio; further: on the % scale 0 is the no-effect control and ±100 the full control effect). The settings on record: ER-alpha-UAS-bla HEK293, beta-lactamase ratio, antagonist mode; series mostly up to 76.9 µM. The gist of the method:
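ER-alpha-UAS-bla GripTite HEK 293 cells in medium with 2% charcoal/dextran-treated FBS were preincubated 4 h at 37 C, dosed with compound (1:2 titration), stimulated with 0.5nM 17-beta-estradiol for 18 h, then read by CCF4 beta-lactamase fluorescence.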

Assay [13] addresses Peroxisome proliferator-activated receptor delta (Homo sapiens) (UniProt Q03181). Kind of assay: qHTS assay for small molecule antagonists of peroxisome proliferator-activated receptor delta signaling (AID 588535).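 On max response: cells co-treated with a PPAR-delta agonist as stimulator during compound exposure.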 As to conditions: HEK293T PPARd-UAS-bla, beta-lactamase FRET ratio, 18 h; series mostly up to 76.7 µM. The gist of the method:
as §1

A short description of assay [14]: qHTS assay for small molecule agonists of the antioxidant response element (ARE) signaling pathway (AID 651741; active means well fitted activation curve with a large enough effect in the signal ratio; the % refers to the signal ratio; further: potency means the concentration at half of the fitted maximal effect; on activation: % of control where 0% means no effect). The settings on record: HepG2 ARE-bla reporter, beta-lactamase FRET ratio, 16 h; series mostly up to 96 µM. In outline:
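Beta-lactamase reporter expression driven by the antioxidant response element in HepG2 cells was detected by fluorescence with LiveBLAzer B/G FRET substrate (2 h, room temperature) following 16 h compound treatment at 37 C.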

For assay [15], the target named is Nuclear receptor ROR-gamma (Homo sapiens) (UniProt P51449). Kind of assay: qHTS assay for small molecule antagonists of the retinoid-related orphan receptor gamma (ROR-gamma) signaling pathway (AID 651802).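 Further: CHO cells with doxycycline-induced ROR-gamma expression; luciferase reporter luminescence driven by ROR response element; on the % scale 0 is the no-effect control and ±100 the full control effect; nearly all actives have a fitted effect of over 60% in size.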 As to conditions: ROR-gamma antagonist cell reporter assay; series mostly up to 92.2 µM. In outline:
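Doxycycline-induced reporter activity in engineered CHO cells (TET-inducible ROR, RORE-LUC) was measured by luminescence after 16hr compound exposure at 37C.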

Assay [16] is described as follows: Cell Viability - HepG2 (AID 433; calls by dose curve;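 further: potency means the concentration at half of the fitted maximal effect; cells exposed to compound for 40 hours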). As to conditions: qHTS. The gist of the method:
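HepG2 hepatocellular carcinoma cells (1500/well) were treated with compounds for 40 h at 37 °C in complete medium; intracellular ATP was read by CellTiter-Glo luminescence. Data were normalized to DMSO and 100 uM tamoxifen, and AC50 came from Hill fits.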

Assay [17] concerns the target Glucocorticoid receptor (Homo sapiens) (UniProt P04150). Kind of assay: qHTS assay for small molecule agonists of glucocorticoid receptor signaling (AID 588532; active means well fitted curve in the direction sought with a large enough effect in the signal ratio, with a control signal flat; the % refers to the signal ratio;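 further: 100% = dexamethasone at 0.1 µM and 0% = DMSO only wells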). The settings on record: HeLa MMTV-bla, beta-lactamase ratio, agonist, 18 h; stronger effect = higher value; percent of dexamethasone control, DMSO zero. In outline: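 Stimulation of a glucocorticoid response element-driven beta-lactamase gene was measured in HeLa cells. Responses were scaled between DMSO basal and 0.1 uM dexamethasone, then fitted for half-maximal stimulation.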

For assay [18], the target named is Peroxisome proliferator-activated receptor gamma (Homo sapiens) (UniProt P37231). Kind of assay: qHTS assay for small molecule agonists of peroxisome proliferator-activated receptor gamma signaling (AID 588536; active means well fitted curve in the direction sought with a large enough effect in the signal ratio, with a control signal flat, not every such curve was filed as active; the % refers to the signal ratio;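 further: 0% = DMSO basal wells and 100% = rosiglitazone at 2 µM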). As to conditions: HEK293 PPARg-UAS-bla, beta-lactamase ratio, 16 h, percent of rosiglitazone response, DMSO as zero; series mostly up to 76.7 µM. In outline:
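Using GeneBLAzer HEK293 cells, response was quantified by CCF4 fluorescence and normalized between basal DMSO (0%) and rosiglitazone 2 uM (100%); curves yielded half-maximal stimulation concentration and efficacy.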

Assay [19] deals with Bile acid receptor (Homo sapiens) (UniProt Q96RI1). Kind of assay: qHTS assay for small molecule agonists of farnesoid X receptor signaling (AID 588527; calls by dose curve;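 further: 0% = vehicle basal and 100% = reference agonist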). As to conditions: HEK293T FXR-UAS-bla, beta-lactamase ratio, 16 h; stronger effect = higher value. The gist of the method:
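Quantitative HTS used FXR-UAS-bla HEK293T cells with 16 h compound incubation at 37 C. EC50 values came from concentration-response curves normalized to chenodeoxycholic acid.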

The target in assay [20] is Glucocorticoid receptor (Homo sapiens) (UniProt P04150). Kind of assay: qHTS assay for small molecule antagonists of glucocorticoid receptor signaling (AID 588533; active means well fitted inhibition curve with a large enough effect in the signal ratio, with a control signal flat, not every such curve was filed as active; the % refers to the signal ratio;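 further: cells stimulated with 2 nM dexamethasone as agonist; on the % scale 0 is the no-effect control and ±100 the full control effect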). As to conditions: HeLa MMTV-bla, GRE beta-lactamase ratio, antagonist mode, 18 h; series mostly up to 76.8 µM. The gist of the method: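 Antagonist-mode qHTS: compound titrations added to GRE-bla HeLa cells, then dexamethasone 2 nM final; 18 h, 37 C. CCF4 FRET fluorescence normalized to dexamethasone and DMSO; IC50 from Hill fit.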
Sequence of Glucocorticoid receptor (Homo sapiens) (P04150 whole entry, looked up): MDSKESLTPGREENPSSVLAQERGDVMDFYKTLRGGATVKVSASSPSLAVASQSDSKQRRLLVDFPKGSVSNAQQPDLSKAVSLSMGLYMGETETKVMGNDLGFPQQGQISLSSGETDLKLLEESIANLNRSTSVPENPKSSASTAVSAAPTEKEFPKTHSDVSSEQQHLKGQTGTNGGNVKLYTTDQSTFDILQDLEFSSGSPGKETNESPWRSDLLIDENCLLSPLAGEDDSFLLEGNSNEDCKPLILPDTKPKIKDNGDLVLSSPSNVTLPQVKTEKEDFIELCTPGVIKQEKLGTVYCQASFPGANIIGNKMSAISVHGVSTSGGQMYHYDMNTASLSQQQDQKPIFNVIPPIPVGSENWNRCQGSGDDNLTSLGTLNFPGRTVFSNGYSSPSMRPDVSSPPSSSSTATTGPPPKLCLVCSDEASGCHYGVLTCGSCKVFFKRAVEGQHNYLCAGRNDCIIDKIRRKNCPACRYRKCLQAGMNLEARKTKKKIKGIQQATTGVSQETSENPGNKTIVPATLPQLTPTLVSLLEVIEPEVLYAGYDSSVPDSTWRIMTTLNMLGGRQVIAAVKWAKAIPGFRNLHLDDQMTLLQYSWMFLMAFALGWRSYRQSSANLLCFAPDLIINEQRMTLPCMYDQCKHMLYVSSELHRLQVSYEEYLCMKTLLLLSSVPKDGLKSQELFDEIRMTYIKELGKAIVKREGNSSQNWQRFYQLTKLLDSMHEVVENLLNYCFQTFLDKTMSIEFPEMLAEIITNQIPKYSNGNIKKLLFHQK

Sequence of Peroxisome proliferator-activated receptor delta (Homo sapiens) (Q03181 whole entry, looked up): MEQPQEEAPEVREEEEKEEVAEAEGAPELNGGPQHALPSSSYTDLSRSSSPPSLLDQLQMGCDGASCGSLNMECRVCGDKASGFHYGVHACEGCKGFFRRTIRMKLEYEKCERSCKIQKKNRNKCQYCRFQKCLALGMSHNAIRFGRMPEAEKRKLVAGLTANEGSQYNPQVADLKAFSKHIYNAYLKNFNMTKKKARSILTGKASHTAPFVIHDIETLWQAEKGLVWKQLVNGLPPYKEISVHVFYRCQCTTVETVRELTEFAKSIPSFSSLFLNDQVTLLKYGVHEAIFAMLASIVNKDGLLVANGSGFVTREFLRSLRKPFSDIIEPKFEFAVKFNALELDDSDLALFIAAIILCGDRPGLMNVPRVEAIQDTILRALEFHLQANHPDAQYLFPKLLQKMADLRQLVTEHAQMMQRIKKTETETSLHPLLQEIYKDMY
Sequence of Nuclear receptor ROR-gamma (Homo sapiens) (P51449 whole entry, looked up): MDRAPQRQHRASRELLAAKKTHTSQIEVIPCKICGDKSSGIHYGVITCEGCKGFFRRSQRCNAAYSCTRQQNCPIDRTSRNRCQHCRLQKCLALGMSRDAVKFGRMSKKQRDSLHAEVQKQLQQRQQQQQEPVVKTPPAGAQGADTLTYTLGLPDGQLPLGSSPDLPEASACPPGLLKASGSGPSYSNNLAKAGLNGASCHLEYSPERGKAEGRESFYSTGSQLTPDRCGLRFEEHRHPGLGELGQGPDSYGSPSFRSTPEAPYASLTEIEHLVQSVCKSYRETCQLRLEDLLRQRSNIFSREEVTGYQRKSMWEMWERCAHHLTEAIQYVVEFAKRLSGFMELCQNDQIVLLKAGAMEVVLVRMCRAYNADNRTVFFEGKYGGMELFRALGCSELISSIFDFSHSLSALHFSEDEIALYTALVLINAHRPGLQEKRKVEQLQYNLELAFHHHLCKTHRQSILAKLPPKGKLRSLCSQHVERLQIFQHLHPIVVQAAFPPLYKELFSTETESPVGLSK
Sequence of Bile acid receptor (Homo sapiens) (Q96RI1 whole entry, looked up): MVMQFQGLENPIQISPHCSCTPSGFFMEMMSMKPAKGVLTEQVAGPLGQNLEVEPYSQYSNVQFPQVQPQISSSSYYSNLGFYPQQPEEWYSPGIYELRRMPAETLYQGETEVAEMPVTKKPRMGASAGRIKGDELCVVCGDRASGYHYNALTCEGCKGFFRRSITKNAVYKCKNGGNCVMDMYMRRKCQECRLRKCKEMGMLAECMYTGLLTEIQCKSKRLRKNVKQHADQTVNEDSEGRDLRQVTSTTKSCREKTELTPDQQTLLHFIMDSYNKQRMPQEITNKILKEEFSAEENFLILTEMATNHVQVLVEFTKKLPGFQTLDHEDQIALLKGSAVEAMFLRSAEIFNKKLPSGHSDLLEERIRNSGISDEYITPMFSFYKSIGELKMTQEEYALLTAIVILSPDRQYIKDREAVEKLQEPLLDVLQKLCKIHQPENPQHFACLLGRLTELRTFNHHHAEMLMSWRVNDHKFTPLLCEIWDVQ
Sequence of Estrogen receptor (Homo sapiens) (P03372 whole entry, looked up): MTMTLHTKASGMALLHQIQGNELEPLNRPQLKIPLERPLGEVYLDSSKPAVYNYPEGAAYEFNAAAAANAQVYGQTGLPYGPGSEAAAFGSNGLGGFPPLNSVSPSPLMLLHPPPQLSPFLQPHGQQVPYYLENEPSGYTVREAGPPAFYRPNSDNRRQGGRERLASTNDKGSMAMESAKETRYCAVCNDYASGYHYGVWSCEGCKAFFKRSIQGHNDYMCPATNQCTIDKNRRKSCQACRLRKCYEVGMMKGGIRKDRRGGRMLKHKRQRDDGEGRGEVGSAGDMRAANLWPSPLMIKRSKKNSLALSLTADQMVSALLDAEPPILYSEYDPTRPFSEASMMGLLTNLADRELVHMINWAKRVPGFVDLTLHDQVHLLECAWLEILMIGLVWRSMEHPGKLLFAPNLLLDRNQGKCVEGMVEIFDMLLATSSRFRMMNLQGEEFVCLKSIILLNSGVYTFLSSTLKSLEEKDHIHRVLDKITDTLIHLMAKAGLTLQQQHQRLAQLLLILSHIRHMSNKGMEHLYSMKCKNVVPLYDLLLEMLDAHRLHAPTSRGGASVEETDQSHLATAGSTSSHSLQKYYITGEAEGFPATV

Regarding `O=C(O)CBr`, the Potency in [1] is > 92 µM (inactive). Moreover, the Potency entry in [2], in assay [3], in assay [4], in assay [6] and in assay [9] was “inactive” in each case. For the same compound, in [5], the max response is -19.5%. The outcome in assay [7] and in assay [10] was inactive. Further, the activation in assay [8] is -0.961% (inactive).

Regarding `CCCCC#N`, the Potency in assay [1] was > 92 µM (inactive). Further, the Potency entry in [2], in assay [3], in assay [11], in assay [4], in assay [12] and in assay [14] was “inactive” in each case. The Potency result in assay [9] and in [15] was “inactive” in each case. The max response in assay [5] is -3.23%. Besides, the result in [13] was inactive.

With `COC(=O)Nc1nc2ccccc2[nH]1`, the Potency in assay [1] is 3.38 µM (active); in [16], > 92 µM (inactive); in assay [3], 6.31 µM (active). The Potency entry in assay [2], in assay [6], in assay [9] and in [15] was “inactive” each time. Further, the activation in assay [17] is -11.7% (inactive). Besides, the max response in assay [5] is -45%. For the same compound, the outcome in assay [13], in assay [18], in [7] and in [10] was inactive.

`O=C(O)C(Cl)Br` (stereo not drawn): the Potency in [1] was > 92 µM (inactive); in assay [16], > 92 µM (inactive); in assay [14], 33.5 µM (active). The Potency entry in [3], in [11], in [4] and in assay [15] was “inactive” in each case. Further, the results for the activation in [19], in assay [17] and in assay [8] were -0.167% (inactive), 5.56% (inactive) and 0.434% (inactive), respectively. In addition, the max response in [5] came to 33.1%. The result in assay [13], in [7] and in assay [10] was inactive.

`O=Cc1ccc(Cl)cc1Cl`: the Potency in assay [1] is > 92 µM (inactive). For the same compound, the Potency entry in [2], in [3], in assay [11], in [4], in [6] and in [9] was “inactive” each time. Also, the result in assay [20], in [13], in assay [18], in assay [7] and in [10] was inactive. Further, in [5], the max response is -26.8%. In addition, the activation in assay [8] was 1.15% (inactive).

Turning to `Clc1ccc(Cl)c(Cl)c1`, the Potency in [1] is > 92 µM (inactive). Moreover, the Potency entry in assay [2], in assay [3], in [11], in [4], in assay [6] and in assay [14] was “inactive” in each case. In addition, the Potency result in assay [9] and in assay [15] was “inactive” throughout. Besides, the max response in assay [5] is -17.8% and 7%. Besides, the result in [13], in [18], in assay [7] and in assay [10] was inactive.

As to `CC[N+](=O)[O-]`, the Potency in assay [1] and in assay [16] was > 92 µM (inactive) in each case. Further, the Potency entry in [3], in [6], in [9] and in [15] was “inactive” each time. In addition, the activation is 5.8% (inactive) in assay [17] and 1.19% (inactive) in assay [8]. For the same compound, the outcome in assay [20], in [18], in [7] and in assay [10] was inactive.

Consider `N#CC(O)c1ccccc1` (stereo not drawn), for which, in assay [1], the Potency is > 92 µM (inactive). Also, the Potency entry in assay [2], in assay [3], in assay [11], in assay [4], in assay [6] and in [14] was “inactive” each time. For the same compound, the Potency result in assay [15] is “inactive”. Besides, the activation was -0.559% (inactive) in assay [19], -0.987% (inactive) in assay [17] and 0.595% (inactive) in assay [8]. In addition, the result in [20], in assay [13] and in assay [7] was inactive. Moreover, the max response in assay [5] was determined as 6.88%.

The values above are taken from PubChem BioAssay (NCATS).
